Screens: PubChem BioAssay, several laboratories
In the library only some 2% were active in any assay of this set; here they are far more common.
NALP1 inh = NALP1 inhibition | S. cerevisiae NALP1/ASC/caspase-1 growth, X-gal OD620, 72 h | inhibition, % at 10 µM | 280,000 tested, 0.61% active; in the data active = inhibition mostly above about 24%, no sharp cut-off; inactive = mostly below about 32%
A3A deaminase = blocks human APOBEC3A ssDNA deamination; 330,000 tested, 0.41% active; recombinant A3A, FAM/TAMRA ssDNA deamination fluorescence; inhibition, % at 20 µM; P31941;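 active = at least 40% inhibition at 20 µM here, with at most 30% in a related deaminase screen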
Target sequence (P31941 whole entry, looked up): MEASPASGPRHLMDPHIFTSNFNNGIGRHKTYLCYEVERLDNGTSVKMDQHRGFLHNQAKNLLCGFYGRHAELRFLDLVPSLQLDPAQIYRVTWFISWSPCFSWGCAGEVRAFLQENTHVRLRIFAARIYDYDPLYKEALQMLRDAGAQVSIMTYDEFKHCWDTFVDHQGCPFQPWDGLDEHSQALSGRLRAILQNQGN
A3G deaminase = inhibitors of human APOBEC3G DNA deaminase. recombinant A3G, ssDNA deamination FAM/TAMRA fluorescence. inhibition, % at 20 µM. 330,000 tested, 0.28% active. AID 493012;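 active = inhibition of at least 40% at 20 µM, with no more than 30% in the related APOBEC3A deaminase screen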
CTSL1 counter = counter-screen for PFM18AAP inhibitors: inhibitors of F. hepatica cathepsin L1. 300,000 tested, 0.49% active. recombinant F. hepatica cathepsin L1, Z-Leu-Arg-MCA fluorescence. AID 1906. inhibition, % at 5.96 µM;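 active = inhibition above the mean of all tested compounds plus 3 SD, set per screening campaign, cut at about 17% in these data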
HGIII-sPLA2 inh = Blocks human group III sPLA2 activity; AID 743126; QFRET BODIPY PC-A2 liposome hydrolysis, fluorescence; inhibition, % at 12.2 µM; 370,000 tested, 0.56% active;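 active = inhibition above mean plus 3 SD of compounds lying within the high and low control bounds, cut at about 19% in these data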
Target sequence (Q9NZ20 whole entry, looked up): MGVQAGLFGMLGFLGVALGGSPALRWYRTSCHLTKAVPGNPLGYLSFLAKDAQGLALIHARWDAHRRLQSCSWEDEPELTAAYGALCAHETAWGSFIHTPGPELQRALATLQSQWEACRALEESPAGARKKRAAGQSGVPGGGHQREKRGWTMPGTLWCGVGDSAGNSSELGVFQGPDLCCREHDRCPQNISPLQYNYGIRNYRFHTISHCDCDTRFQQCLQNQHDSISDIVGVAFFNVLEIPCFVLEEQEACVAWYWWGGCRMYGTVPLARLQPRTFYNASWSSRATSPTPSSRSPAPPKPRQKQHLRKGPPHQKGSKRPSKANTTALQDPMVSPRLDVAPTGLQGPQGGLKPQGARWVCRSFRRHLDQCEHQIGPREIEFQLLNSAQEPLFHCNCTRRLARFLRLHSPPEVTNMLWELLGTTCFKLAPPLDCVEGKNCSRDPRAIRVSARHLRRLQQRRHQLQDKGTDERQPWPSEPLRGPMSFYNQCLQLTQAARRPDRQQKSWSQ
Large screens that a line does not name were inactive.

CC1CCCCC12NC(=O)N(CC(=O)Nc1ccccc1-c1ccccc1)C2=O (stereo not given)	NALP1 inh 37
CCOC(=O)CSc1nc2ccccc2c(=O)[nH]1	none (no result: NALP1 inh)
Cc1ccc(-n2nc3c(N4CCC(C(=O)N5CCCCCC5)CC4)nnc(C)c3c2C)cc1	none (no result: HGIII-sPLA2 inh)
O=C(NCCN1CCOCC1)c1noc2c1CCc1ccccc1-2	NALP1 inh 23.0
CCOc1ccc(-n2c(COc3ccc(C)cc3)nnc2SCC(=O)Nc2ccc(F)c(F)c2)cc1	none (no result: NALP1 inh, A3A deaminase, A3G deaminase, CTSL1 counter)
CN(C)c1ccc(NC(=O)CN2CCC(O)(c3ccccc3)CC2)cc1	NALP1 inh 29
NC(=O)c1ccc(NC(=O)C2CC(=O)N(c3ccc4c(c3)OCCO4)C2)cc1 (stereo not given)	none (no result: NALP1 inh, CTSL1 counter)
CC(=O)Nc1ccc(/C=C/COC(C)=O)cc1C	none (no result: NALP1 inh, A3A deaminase, A3G deaminase, CTSL1 counter)
Cc1ccc(/C=C/C(=O)OC(C)C(=O)Nc2ccc(Cl)cn2)o1 (stereo not given)	CTSL1 counter 28
CCC(=O)N1CC2(CC(c3cccc(NC(=O)CC(c4ccccc4)c4ccccc4)c3)=NO2)C[C@H]1C(N)=O (stereo not given in full)	none (no result: NALP1 inh)
COCCNC(=O)CCc1c(C)nc2c(-c3ccc(F)cc3)c(C)nn2c1C	NALP1 inh 36
CCCCNC(=O)C[C@H]1C[C@@]2(C(=O)OC)C(=C[C@H](C(C)(C)C)O[C@@H]2C)N(Cc2cccc3ccccc23)C1=O	none (no result: NALP1 inh, A3A deaminase, A3G deaminase, CTSL1 counter)
Nc1c(O)ccc2c1C(=O)c1ccccc1C2=O	none (no result: A3A deaminase, A3G deaminase)
CCC(Oc1ccc2c(c1)C(=O)CC(C)(C)O2)C(=O)NCCN1CCCCCC1 (stereo not given)	CTSL1 counter 37
O=C(NCc1ccco1)c1ccccc1-c1nc(-c2ccc(F)cc2)no1	none
COc1cc(/C=C/C(=O)NNc2c(F)c(F)cc(F)c2F)ccc1OC(F)F	none (no result: HGIII-sPLA2 inh)
COC(=O)[C@H]1C[C@@]2(c3ccccc3)c3ccccc3N[C@H]2N1	none (no result: NALP1 inh, A3A deaminase, A3G deaminase, CTSL1 counter)
O=C1C=C(N2CCOCC2)c2ccccc2C1=O	CTSL1 counter 112.3
Cc1ccc(-n2c(SCC(=O)Nc3cccc4ccccc34)nnc2-c2cnccn2)cc1	none (no result: NALP1 inh, A3A deaminase, A3G deaminase, CTSL1 counter)
Clc1nssc1=Nc1ccc(Br)cc1	none (no result: A3A deaminase, A3G deaminase, CTSL1 counter)
CCOC(=O)C1CCN(S(=O)(=O)c2ccc3[nH]c(=O)oc3c2)CC1	NALP1 inh 40.3
CCOC(=O)c1nc2ccccc2c(=O)[nH]1	NALP1 inh 43
O=C(NC1CCCCN(Cc2ccc(Cl)cc2)C1=O)c1ccc(-c2ccccc2)cc1 (stereo not given)	none (no result: NALP1 inh, A3A deaminase, A3G deaminase, CTSL1 counter)
Cc1cc(C)c2c(N)c(C(=O)Nc3ncc(C)s3)sc2n1	CTSL1 counter 17
O=C(O)/C(=C\c1cccc([N+](=O)[O-])c1)c1ccc(S(=O)(=O)N2CCCCC2)s1	NALP1 inh 23
Cc1ccsc1/C=C(\C#N)C(=O)NCCCN1CCOCC1	none
Cc1ccccc1NC(=O)NCCCN1CCN(C2CCCCC2)CC1	none
COc1nc(Cl)cn(-c2ccc(C)cc2)c1=O	none
CC(O)[C@H](NC(=O)C1(c2ccccc2)CCN(C(=O)OC(C)(C)C)CC1)C(=O)O (stereo not given in full)	CTSL1 counter 30
COc1ccc(Cn2cc(CN3[C@H](CC(C)C)COc4cc(Br)ccc4S3(=O)=O)nn2)cc1	none (no result: NALP1 inh, A3A deaminase, A3G deaminase, CTSL1 counter)
COC(=O)[C@H]1C[C@@]2(C)c3ccccc3N(S(=O)(=O)c3ccccc3)[C@H]2N1C(=O)CNC1CCCCC1	none (no result: NALP1 inh, A3A deaminase, A3G deaminase, CTSL1 counter)
COc1ccc(CN(CCN2CCOCC2)C(=O)c2cc(F)ccc2C)cc1OC	none (no result: NALP1 inh, A3A deaminase, A3G deaminase, CTSL1 counter)
Cc1ccc(N2C(=O)CC(Sc3ccccc3C(=O)O)C2=O)cc1 (stereo not given)	NALP1 inh 63.3
O=C(Nc1ccccc1)Nc1nc2ncccn2c1-c1ccc(F)cc1	none (no result: NALP1 inh, A3A deaminase, A3G deaminase, CTSL1 counter)
CCN(Cc1ccccc1)C(=O)c1cc2c(=O)oc3ccc(C)cc3c2s1	NALP1 inh 42
Cc1cc(=O)oc(C)c1C(=O)Nc1cccc2ccccc12	none
CC(C)=CCC[C@@]1(C(=O)O)[C@H]2CC=C(CO)[C@@H]1CC/C(C)=C/CC/C(C)=C/C2	none (no result: NALP1 inh, A3A deaminase, A3G deaminase, CTSL1 counter)
CN(C(=O)c1cc([N+](=O)[O-])ccc1N1CCCC1)C1CCCCC1	CTSL1 counter 22
CC1(C)CC(=O)C2=C(C1)C(c1cn(-c3ccccc3)nc1-c1ccccc1)C(C#N)=C(N)O2 (stereo not given)	NALP1 inh 43.1
C/C(=N\Nc1ncc(Cl)cc1Cl)c1ccccn1	NALP1 inh 45 (no result: A3A deaminase, A3G deaminase, CTSL1 counter, HGIII-sPLA2 inh)
CCNC(=O)C1CCCN1C(=O)C(CCCN=C(N)N)NC(=O)C(CC(C)C)NC(=O)C(Cc1cn(Cc2ccccc2)cn1)NC(=O)C(Cc1ccc(O)cc1)NC(=O)C(CO)NC(=O)C(Cc1c[nH]c2ccccc12)NC(=O)C(Cc1cnc[nH]1)NC(=O)C1CCC(=O)N1 (stereo not given)	CTSL1 counter 40 (no result: HGIII-sPLA2 inh)
CCOC(=O)[C@]12CCCC=C1N(CCCOC)C(=O)[C@@H]2CC(=O)NCc1cccs1	none (no result: NALP1 inh, A3A deaminase, A3G deaminase, CTSL1 counter)
COC(=O)C1CN(Cc2cn(Cc3ccc(F)cc3)nn2)CCS(=O)(=O)N1Cc1ccc(F)cc1 (stereo not given)	none (no result: NALP1 inh, A3A deaminase, A3G deaminase, CTSL1 counter)
COc1ccc(CCNC(=O)Nc2ccc3c(c2)[C@@]2(CC(=O)N(CC(C)C)C2c2ccccc2)C(=O)N3C)cc1OC (stereo not given in full)	none (no result: NALP1 inh, A3A deaminase, A3G deaminase, CTSL1 counter)
O=C(NCCN1CCNC1=O)C1CCC(=O)N(CCc2ccc(Cl)cc2)C1 (stereo not given)	none (no result: CTSL1 counter)
Cn1c(=O)c2cc(NC(=O)c3ccccc3Cl)c(=O)oc2n(C)c1=O	CTSL1 counter 27.0
CCc1ccc(Cn2nnc(C(=O)Nc3ccc(OC)cc3OC)c2N)cc1	NALP1 inh 45
Cc1ccc(CNC2CCC23CCC(c2ccccc2)CC3)o1 (stereo not given)	none (no result: NALP1 inh, A3A deaminase, A3G deaminase, CTSL1 counter)
CCc1cc(OCCCCNCc2ccccc2)ccc1Cl	NALP1 inh 63
Cc1ccc2nc(NCCNC(=O)c3ccccc3)c(C#N)cc2c1	CTSL1 counter 38.5
CCOc1ccc(-c2cc(NC(=O)Cn3ncc4c3-c3ccccc3OC4)on2)cc1OCC	NALP1 inh 44
COC(=O)C1=C(C(=O)OC)[C@@]2([C@@H](Cc3ccc(C)cc3)Nc3ccccc3)C=C[C@@H]1O2	none (no result: NALP1 inh, A3A deaminase, A3G deaminase, CTSL1 counter)
O=CC1=C(c2ccccc2)Oc2ccccc2O1	NALP1 inh 52
CCn1c(COc2ccc(Cl)cc2)nnc1SCC(=O)Nc1ccc2c(c1)OCCO2	NALP1 inh 38.1
Cc1nc2ccc(S(=O)(=O)NCC(=O)N(C)Cc3ccccc3Cl)cc2s1	none (no result: NALP1 inh, A3A deaminase, A3G deaminase, CTSL1 counter)
CCCCOc1ccc(CSC2=NCCN2)cc1[N+](=O)[O-]	NALP1 inh 47
O=C(C[n+]1ccc2ccccc2c1)c1cccc2ccccc12	none
COC(=O)[C@]12C[C@H](CC(=O)N3CCSCC3)C(=O)N(Cc3cccc4ccccc34)C1=C[C@H](C1CCCC1)O[C@@H]2C	none (no result: NALP1 inh, A3A deaminase, A3G deaminase, CTSL1 counter)
O=C1C(Cl)=C(N2CCCCC2)C(=O)N1c1ccccc1	CTSL1 counter 54
Cn1c(SCC(=O)Nc2ccccc2-c2ccccc2)nnc1-c1ccccc1	none (no result: NALP1 inh, A3A deaminase, A3G deaminase, CTSL1 counter)
